Laboratory results reported in publication PMC5540273 (PLoS ONE, 2017).

Tests used:
Conditions in all cases: concentration: 1 μM, replicates: in singlicate; n = 1
ASK2 = test system: T1, ASK2
T1 construct: gene MAP3K6

AURKA = test system: AURKA
AURKB = test system: AURKB
AURKC = test system: AURKC
AXL = test system: AXL
BIKE = test system: T2, BIKE
T2 construct: gene BMP2K

BLK = test system: BLK
BMPR1A = test system: BMPR1A
BMPR1B = test system: BMPR1B
BMPR2 = test system: BMPR2
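Further: KINOMEscan kinase panel screen.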

Compound | %Inh (ASK2) [%] | %Inh (AURKA) [%] | %Inh (AURKB) [%] | %Inh (AURKC) [%] | %Inh (AXL) [%] | %Inh (BIKE) [%] | %Inh (BLK) [%] | %Inh (BMPR1A) [%] | %Inh (BMPR1B) [%] | %Inh (BMPR2) [%]
O=C1NC(=O)C(c2ccccc2Cl)=C1Nc1cccc(Cl)c1 [SB-342409] | 0 | 0 | 22 | 0 | 0 | 15 | 2 | 0 | 0 | 0
CC(=O)Nc1cn2nc(Oc3cccc(NC(=O)c4cccc(C(F)(F)F)c4)c3)ccc2n1 | 0 | 0 | 60 | 74 | 51 | 18 | 98.2 | 10 | 0 | 0
Cc1ccc(O)cc1Nc1ccnc2ccc(C(C)(C)C)cc12 [GW856805] | 32 | 30 | 36 | 24 | 42 | 9 | 95.1 | 16 | 79 | 33
N#Cc1cnc2cc(-c3cnc(CNCCN4CCOCC4)s3)ccc2c1Nc1ccc(Oc2ccccc2)cc1 [GW664114] | 9 | 0 | 39 | 25 | 98 | 9 | 99 | 0 | 0 | 8
COC(=O)Nc1nc2cc(Oc3ccc(NC(=O)Nc4cccc(SC)c4)cc3)ccc2[nH]1.Cl [GW697999] | 0 | 0 | 92.5 | 43 | 90.1 | 6 | 65 | 0 | 0 | 4
CCOc1nccc(-c2c(-c3ccc(F)cc3)ncn2C2CCNCC2)n1 [SB-249175] | 0 | 52 | 59 | 15 | 54 | 0 | 0 | 100 | 20 | 26
Cc1cc(-c2ccnc(Nc3cccc(C#N)c3)n2)cc(C)c1O [GSK1440913] | 11 | 47 | 19 | 70 | 51 | 99.5 | 0 | 0 | 0 | 16
CN(c1ccc(NC(=O)Nc2cccc(Cl)c2)cc1)c1ccnc(N)n1.Cl [GW830707] | 15 | 28 | 68 | 70 | 37 | 4 | 0 | 0 | 0 | 52
CN(c1ccc(NC(=O)N2CCN(CCCN3CCOCC3)CC2)cc1)c1ccnc(Nc2ccc(CS(C)(=O)=O)cc2)n1.Cl [GW830899] | 0 | 84 | 76 | 75 | 2 | 86 | 0 | 6 | 7 | 0
c1ccc(Oc2ccc(Nc3ccnc4cc(-c5ccc(CN6CCCCC6)o5)ccc34)cc2)nc1 [GW567143] | 24 | 10 | 80 | 44 | 8 | 8 | 95.5 | 0 | 0 | 0
O=C(Nc1c(F)cccc1F)c1cc(C(=O)c2ccccc2F)c[nH]1 [GSK1326180] | 0 | 0 | 0 | 0 | 24 | 0 | 0 | 6 | 0 | 1
CC(C)(C)c1ccc(C(=O)Nc2cn3cc(-n4ccnc4)ccc3n2)cc1 | 6 | 0 | 24 | 0 | 0 | 0 | 0 | 3 | 0 | 8
Nc1ncc(-c2cn[nH]c2)c2scc(-c3ccc4c(c3)CCN4C(=O)Cc3ccccc3)c12 [GSK2593067] | 21 | 13 | 98.6 | 87 | 98.8 | 67 | 96 | 0 | 0 | 0
CSc1ccc(NC2=C(c3ccc(Cl)cc3)C(=O)NC2=O)cc1 [SB-317658] | 25 | 32 | 9 | 2 | 10 | 0 | 0 | 6 | 0 | 0
Cc1ccc(-c2ccc3occ(-c4ccc(S(C)=O)cc4)c3c2)nn1 (stereo not drawn) | 0 | 0 | 3 | 0 | 0 | 0 | 0 | 15 | 0 | 0
